# Assay results as given in PubChem BioAssay AID1220 (Sanford-Burnham Center for Chemical Genomics, 2008).
# Hit rate of the full screen: of about 190,000 compounds, about 1,300 (0.68%) were called active. Shown is part of a subset that was picked to be rich in actives. A number with no mark means an inactive call. Rule as the data show it: active = inhibition above about 50%; inactive = the rest.
# Target: Mannose-6-phosphate isomerase (Homo sapiens) (UniProt P34949)
# Test: human PMI inhibitors, high substrate, primary screen, biochemical, fluorescence intensity, high mannose 6-phosphate (AID 1220)
# Conditions: recombinant PMI enzyme, coupled fluorescence intensity; at 20 µM; active compounds read high
# Chain of Mannose-6-phosphate isomerase (Homo sapiens) (P34949 whole entry, looked up): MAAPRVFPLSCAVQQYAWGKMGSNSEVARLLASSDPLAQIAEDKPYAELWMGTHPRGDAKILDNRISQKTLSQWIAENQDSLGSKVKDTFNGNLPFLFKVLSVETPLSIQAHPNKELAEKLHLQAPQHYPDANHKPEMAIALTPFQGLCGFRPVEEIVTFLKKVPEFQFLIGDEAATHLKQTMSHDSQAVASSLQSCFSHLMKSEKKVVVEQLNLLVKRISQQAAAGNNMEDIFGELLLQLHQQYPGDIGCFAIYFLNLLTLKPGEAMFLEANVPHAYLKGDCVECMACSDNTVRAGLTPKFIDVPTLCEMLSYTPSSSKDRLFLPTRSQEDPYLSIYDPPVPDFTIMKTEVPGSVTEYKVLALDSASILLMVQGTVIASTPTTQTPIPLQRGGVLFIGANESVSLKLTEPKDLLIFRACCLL
row,Compound,inhibition
1,O=C(Nc1cc(N2CCOCC2)ncn1)NC1(C(F)(F)F)Oc2ccccc2O1,7.9%
2,CN1COc2ccc3ccccc3c2C1,67.8% (active)
3,Cc1cc(=O)oc(C)c1C(=O)OCC(=O)c1ccc(Cl)c(Cl)c1,3.4%
4,COc1ccccc1Cn1c(/C=C/c2ccccc2)nc2ccccc21,4.9%
5,COc1ccc(N2CCN(CC(=O)NC(=O)NC(C)(C)C)CC2)cc1,12.2%
6,COc1cc(CN2CCC(C(=O)NC3CCCC3)CC2)cc(Br)c1O,14.6%
7,Nc1cc(-c2ccc(Br)cc2)nn1S(=O)(=O)c1cccc2nsnc12,11.3%
8,C/C(=N\NC(=O)CN(c1ccccc1Br)S(C)(=O)=O)c1cccs1,-17.2%
9,Oc1ccc(-c2csc(-c3c[nH]c4ccccc34)n2)c(O)c1,-4.2%
10,CC(=O)c1cccc(N2C(=NC(=O)C(C)C)SC3CS(=O)(=O)CC32)c1 (stereo unspecified),10.5%
11,C=CCn1c(SCC(=O)Nc2ccccc2)nnc1-c1cccc(S(=O)(=O)N2CCOCC2)c1,3.2%
12,Cc1ccc(NC2=C/C(=N/S(=O)(=O)c3cccs3)c3ccccc3C2=O)cc1C,31.2%
13,CCC(=O)N1CCN(c2ccccc2NC(=O)Cc2ccccc2)CC1,3.5%
14,N#CCC(=O)N/N=C/c1ccc(OC2CSC2)cc1,6.6%
15,COc1cc(/C=C(\C#N)c2nc3ccccc3n2C)cc(OC)c1O,57% (active)
16,COc1ccc(C(=O)/C=C/c2cc(OC)c(O)c(OC)c2)c(F)c1,62.9% (active)
17,CCOc1ccccc1-n1cnc2cc(C(=O)NCc3ccco3)ccc21,-4.7%
18,Cc1ccc(S(=O)(=O)N2CCOCC2)cc1NC(=O)CN1CCN(c2ccc(O)cc2)CC1,53.9% (active)
19,Cc1nn(C)c(Oc2ccc(Cl)cc2)c1C(=O)Nc1ccc(F)cc1F,1.9%
20,O=C1c2ccccc2-n2c1nc1ccccc1c2=O,50.7% (active)
21,O=C(CSc1nnc(SCc2cccc3ccccc23)s1)Nc1ccc(C(=O)O)cc1,10.4%

row,Compound,inhibition
1,CCN(CC)c1ccc(/C=N/NC(=O)c2c[nH]c3ccccc23)cc1,21.6%
2,Cc1nc(N2CCCC2)c2ccsc2n1,-2.9%
3,O=C(NCC(=O)N(c1cccnc1)C(C(=O)NC1CCCC1)c1ccccc1)c1ccco1 (stereo unspecified),-14.2%
4,COc1cc(C(=O)ON=C2C=C(C)C(=O)C(C)=C2)cc(OC)c1OC,59.8% (active)
5,CCN(CC)c1ccc(N=Cc2ccccc2[N+](=O)[O-])cc1,64.4% (active)
6,CCN1CCN(c2cc(C)c3cc(NC(=S)N4CCN(c5ccccc5)CC4)ccc3n2)CC1,28.1%
7,Cc1ccc(S(=O)(=O)N(C(=O)c2ccncc2)c2ccc3oc4c(c3c2)CCCC4)cc1[N+](=O)[O-],1.1%
8,Nc1ccc2nc(C3CCCCC3)[nH]c2c1,32.3%
9,Cc1cc(C)c(S(=O)(=O)c2ccccc2)c(Cl)n1,5.7%
10,OC1(c2cccs2)CN(c2ccccc2)C2=[N+]1CCCC2 (stereo unspecified),-12%
11,Cc1nnc(NC(=O)CSc2nnc(-c3ccc(S(=O)(=O)N4CCCC4)cc3)n2C)s1,-8.6%
12,CCc1ccc(NC(=O)NCCN2CCc3ccccc3C2)cc1,-6.5%
13,COc1ccc(-n2cnc3cc([N+](=O)[O-])ccc32)cc1,3.2%
14,Cc1ccc(N=Cc2cc(Cl)cc(Cl)c2O)nc1,58.6% (active)
15,Cc1nc(-c2ccccc2)cn(O)c1=O,65.6% (active)
16,O=C(NCc1ccco1)C(=O)NCC1OCCCN1S(=O)(=O)c1ccccc1 (stereo unspecified),-6.2%
17,CCCCn1c(NC(=O)c2ccccc2)nc2ccccc21,-3.6%
18,O=C(O)C1CCC(=O)N1Cc1ccc(F)cc1 (stereo unspecified),-3.6%
19,Cc1cccc(NC2SC(=O)NC2=O)c1 (stereo unspecified),0.9%
20,COC(=O)COc1ccc(/C=C2/NC(=O)N(CC(=O)OC)C2=O)cc1,1.1%
21,Cc1occc1-c1nnc(SCC(=O)N2CCOCC2)n1CC(C)C,6.1%

row,Compound,inhibition
1,CCOc1cc(NC(=S)NCCCOC)c(OCC)cc1NC(=O)c1ccco1,50.7% (active)
2,CC1CCN(CCNC(=O)CN(C)S(=O)(=O)c2cccc3nsnc23)CC1,0.3%
3,CN(C)Cc1c(O)ccc2c3c(c(=O)oc12)CCCCC3,-2.7%
4,CN1CCN(c2nc(-c3ccc(Cl)s3)cs2)CC1,-4.8%
5,CCCCn1c(NS(=O)(=O)c2ccccc2)c(S(=O)(=O)c2ccc(C)cc2)c2nc3ccccc3nc21,57.6% (active)
6,Cc1ccc(/C=c2/sc3n(c2=O)CCCN=3)o1,-24.9%
7,CCn1c(CN2CCN(CCO)CC2)nc2ccccc21,2.7%
8,Cc1nn(Cc2ccccc2)c(C)c1NC(=O)CCCn1nc(C)c([N+](=O)[O-])c1C,-2.1%
9,Cc1nc2cc(N)ccc2n1-c1ccccc1,21.5%
10,COCCN(CCOC)c1nc(N)c2c(N)nc3c(c2c1C#N)CC(=O)N3Cc1ccc(Cl)cc1,25.1%
11,Cc1ccc(/C=C(/C#N)C(=O)NC(=O)Oc2ccccc2)cc1,3.4%
12,COc1cc(C=C2C(=O)c3ccccc3C2=O)cc(OC)c1OC,-22.9%
13,CCOC(=O)Cc1csc(SCC(=O)NC2CCCCC2)n1,-6%
14,CCN(CC)c1cc(NCCO)c([N+](=O)[O-])c2nonc12,57.4% (active)
15,CC1=C(C)/C(=N\OS(=O)(=O)c2ccccc2)C=CC1=O,49%
16,Cc1ccc(S(=O)OCC(=O)Nc2cc(Cl)ccc2N2CCOCC2)cc1 (stereo unspecified),52% (active)
17,CCN1CCN(C(C(=O)NC2CCCC2)c2cc3c(cc2[N+](=O)[O-])OCO3)CC1 (stereo unspecified),46.2%
18,O=C(NC(c1ccc(Cl)cc1)c1cc(Cl)c2cccnc2c1O)c1cccnc1 (stereo unspecified),2.3%
19,COc1cc(C(=O)NCCC(=O)N2CCN(C)CC2)cc(OC)c1OC,-1%
